FUS yeast rescue = FUS proteinopathy suppression in yeast; S. cerevisiae FUS-expressing, growth rescue, OD600, 24 h; Potency, µM (top dose mostly 76.6 µM), usual class: activators; 390,000 tested, 0.24% active;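 also: plate controls were DMSO vehicle for no effect and reference control for full effect; nearly all actives have a fitted effect of over 55% in size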
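Steps: raffinose overnight preculture; dilution to OD 0.005 in 2% galactose minimal medium; compound addition (concentration series); 24hr at 30C, 99% humidity; absorbance read at 600 nm.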
aSyn rescue = rescues yeast growth from alpha-synuclein toxicity. Yeast expressing alpha-synuclein, growth rescue, BacTiter-Glo, 24 h. Potency, µM (highest dose often 46.1 µM), for the others: at the highest dose growth rescue (activation), hits mostly activators. 370,000 tested, 0.14% active; also: % of control where 0% means no effect; nearly all actives have a fitted effect of over 65% in size
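Galactose-induced alpha-syn yeast (OD600=0.02, raffinose-pregrown) + pinned cpd, 24 hr, 30 deg C; growth by BacTiter-Glo luminescence. Growth restoration scores as activation.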
TDP43 rescue = TDP-43 toxicity inhibition in yeast | 410,000 tested, 1.8% active | AID 652104 | Potency, µM (series often up to 46.1 µM), inactives show top-dose growth rescue (activation), most hits filed as activators | TDP-43 expressing yeast growth rescue, BacTiter-Glo, 24 h; also: % of control where 0% means no effect; nearly all actives have a fitted effect of over 50% in size
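Growth rescue of TDP-43-toxic yeast measured as ATP luminescence (BacTiter-Glo). Cells grown to mid-log in raffinose, induced in galactose at OD600=0.02, exposed to compound 24 hr at 30 deg C.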
Abeta rescue = A-beta toxicity reversal in yeast; 410,000 tested, 0.063% active; yeast expressing A-beta42, growth rescue, OD600, 48 h; response scale: 0% DMSO, 100% iron-clioquinol control; Potency, µM (titrated, usually from 46.1 µM), usual class: activators; also: nearly all actives have a fitted effect of over 55% in size
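Yeast growth medium received pinned compounds, then yeast cells expressing toxic A-beta were added; plates incubated at 30 C for 48 hr. Growth read as absorbance at 600 nm, normalized to DMSO and equimolar FeCl3 plus clioquinol controls.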
The depositor's hits bear a star; i = inactive; ? = inconclusive; · = no result given; [ ] = remark or other dose. Shown are actives, neighbours in structure and some others; about 2.1% of the full set was active somewhere. Calls follow the shape of the dose curve; as a rule, active = well fitted curve in the direction sought with a large enough effect; inconclusive = small, poorly fitted or top-dose-only effect, or another doubt; inactive = no such curve, though single readings can be large; an effect the other way counts as inactive or inconclusive. Potency is read from the fitted curve at half-maximal effect.

SMILES	FUS yeast rescue	aSyn rescue	TDP43 rescue	Abeta rescue
CCC(c1nnnn1-c1ccc2c(c1)OCCO2)N1CCN(c2ncccc2C(F)(F)F)CC1 (stereo not given)	?	?	12.6µM*	i
COc1ccc2c(CNCCc3ccccc3)c(C(=O)O)n(Cc3cccc(F)c3)c2c1	i	·	16.7%	i
Cc1ccc(Nc2ncnc3c2nc2n3CCCC2)c(Br)c1	i	·	17.8µM*	i
Cc1cccc(-c2nc(CCNC(=O)Cc3ccc(F)cc3)cs2)c1	i	·	28.0%	i
CCOC(=O)c1ccc(NC(=O)c2cn(-c3ccccc3)nc2-c2ccc(OC)c(OC)c2)cc1	25.1µM*	·	?	i
COc1ccc(N2C(=O)CC(Sc3nnc(-c4ccccc4)o3)C2=O)cc1 (stereo not given)	i	·	11.2µM*	i
Cc1ccc(Cl)cc1N1CCN(C(=O)c2noc3c2CCCC3)CC1	i	·	22.4µM*	i
COc1ccc(Nc2nc(-c3sc(C)nc3C)cs2)cc1	i	-16.3%	20µM*	i
Cc1cccnc1Nc1nc(-c2ccccc2)cs1	i	-41.6%	15.8µM*	i
O=C(Oc1cc(Cl)ccc1Cl)c1ccc(N2CCOCC2)c([N+](=O)[O-])c1	i	2.1%	?	5.62µM*
CC(C)c1ccc(NC(=O)CSC2=Nc3ccccc3C3=NC(CC(=O)NC4CCCCC4)C(=O)N23)cc1 (stereo not given)	31.6µM*	·	20.5%	i
OC(Cc1ccc2ccccc2n1)c1c(Cl)cccc1Cl (stereo not given)	·	4.1%	·	·
Cc1cccc(-c2csc(N)c2C(=O)OC(C)C)c1	i	7.5%	12.6µM*	i
O=C(Nc1ccc(OC(F)(F)F)cc1)Nc1c(-c2ccc(F)cc2)nc2ncccn12	i	·	·	·
Cc1ccc(C)c(NC(=O)c2ccc(CS(=O)(=O)Cc3ccccc3C)o2)c1	i	·	·	·
Oc1ccc(Br)cc1-c1ccn[nH]1	·	-7.0%	12.6µM*	i
O=c1oc(CCO)cc2ccc(C#Cc3ccsc3)cc12	i	-2.4%	17.8µM*	i
COC(=O)c1ccc(OCC2c3cc(OC)c(OC)cc3CCN2C(=O)c2ccc(OC)cc2)cc1 (stereo not given)	?	11.8%	35.5µM*	i
COc1ccc(S(=O)(=O)N2CCN(Cc3nc4ccc(C)cc4o3)CC2)cc1	i	·	17.8µM*	i
C#CCOCCOCCOCCNc1nc(N2CCN(C(=O)CCCCCCCCCCNC(=O)[C@H]([C@@H](C)CC)n3cc(CCCCCN)nn3)CC2)nc(N2CCN(C(=O)CCCCCCCCCCNC(=O)[C@H](CO)n3cc(CCCCCN)nn3)CC2)n1	14.1µM*	-41.1%	7.7%	i
COc1ccc(/C=C2\CCc3ccccc3C2=O)cc1O	i	-12.8%	14.1µM*	i
CC(=O)c1ccc(NC(=O)c2ccc(CSc3ccccc3)o2)cc1	i	-6.5%	15.8µM*	i
O=c1oc2ccc(Br)cc2cc1-c1nc2c(s1)CCc1ccccc1-2	·	-1.0%	·	·
Cc1ccc2nc(CO)[nH]c2c1	·	-9.1%	·	·
CC(C)S(=O)(=O)c1oc(-c2ccc(F)cc2)nc1S(=O)(=O)c1ccccc1	i	·	12.6µM*	i
SMILES	FUS yeast rescue	aSyn rescue	TDP43 rescue	Abeta rescue
O=C(Cc1ccc(S(=O)(=O)N2CCOCC2)s1)Nc1nc2c(s1)CCCC2	8.91µM*	-8.8%	-22.3%	i
CC(Oc1cccnc1[N+](=O)[O-])C(=O)Nc1cccc(Cl)c1 (stereo not given)	i	-1.1%	15.8µM*	i
Cc1nc(N2CCCCC2C)c2c(C)c(C(=O)Nc3ccccc3C(F)(F)F)sc2n1 (stereo not given)	i	-23.8%	14.1µM*	i
Cc1cccc(-c2nc(CCNC(=O)c3ccc(Br)o3)cs2)c1	i	·	15.8µM*	i
CCn1c(SCc2nc(-c3ccccc3)no2)nc2ccccc21	i	6.4%	15.8µM*	i
CCCCN(C(=O)c1oc2ccc(OCC)cc2c1C)c1c(N)n(CCCC)c(=O)[nH]c1=O	·	-2.2%	16.2%	i
O=S(=O)(NCCc1csc(-c2cccnc2)n1)c1ccc(F)cc1	·	-13.3%	14.1µM*	i
O=S(=O)(CC1NCc2ccccc21)NC1CCCC1 (stereo not given)	i	·	·	·
O=C(NCc1cccc(Br)c1)c1cc(-c2ccccc2)nn1CC1CC(c2cccc([N+](=O)[O-])c2)=NO1 (stereo not given)	31.6µM*	-3.2%	2.7%	i
Cc1ccc(-c2cc(-c3nnc(SCC(=O)Nc4ccc(OCc5ccccc5)cc4)n3N)[nH]n2)cc1	i	·	·	·
Fc1ccc(-c2nc3ccc(Br)cn3c2Cc2cccc(F)c2)cc1	i	-8.5%	16.2%	i
Cc1cn(-c2cc(NC(=O)c3ccc(C)c(Nc4nccc(-c5cccnc5)n4)c3)cc(C(F)(F)F)c2)cn1	i	·	·	·
COC(=O)c1sc(-c2ccc(C(C)(C)C)cc2)cc1NC(=O)c1ccccc1C(=O)O	i	-89.8%	23.9%	i
CCOC(=O)c1ccc(NC(=O)CSc2c3c(nc4cc(Cl)ccc24)CCCC3)cc1	i	·	15.8µM*	i
COc1ccc(-c2ccc(CCC(=O)O)o2)cc1	?	?	10µM*	i
CC1CCCN(C(=O)CSc2c3c(nc4cc(Cl)ccc24)CCCC3)C1 (stereo not given)	i	·	17.8µM*	i
CCC(=O)Nc1cc(C(=O)OC(C(=O)c2ccc(C)c(C)c2)c2ccccc2)ccc1C (stereo not given)	10µM*	-0.5%	-0.1%	i
O=C(NCc1nc2ccccc2[nH]1)C1=C[C@H](C2CCCCC2)C[C@H](OCc2ccc(CO)cc2)O1	20µM*	-18.7%	7.7%	i
CN(C1CCCCC1)S(=O)(=O)c1ccc(SCC(=O)C(C)(C)C)nc1	i	?	20µM*	i
COCCCNC(=O)C[C@H]1C[C@@]2(C(=O)OC)C(=C[C@H](COCc3ccccc3)O[C@@H]2C)N(Cc2ccccc2)C1=O	i	·	·	·
CC(=O)OCON[N+]([O-])=NC(C)C	·	-0.5%	·	·
COc1ccc(NC(=O)C2CC(c3ccccc3Cl)=NO2)cc1 (stereo not given)	i	11.6%	11.2µM*	i
O=C1CCC[C@H]2C[C@H](NCc3cccs3)CC[C@]23CCCN13	i	·	·	·
CCCCCN(C(=O)CCC(=O)OCC(=O)c1ccc(F)c(F)c1)c1c(N)n(CCCC)c(=O)[nH]c1=O	28.2µM*	0.7%	11.2%	i
COc1cccc(C(=O)N(Cc2ccc(N(C)C)cc2)Cc2ccco2)c1	i	·	17.9%	i
SMILES	FUS yeast rescue	aSyn rescue	TDP43 rescue	Abeta rescue
COc1ccccc1-c1cc(C(F)(F)F)nc(S(=O)(=O)CCCC(=O)NC(C)C)n1	i	-1.5%	3.9%	i
CC(C)(C)OC(=O)N1CCC(N[C@@H](Cc2c[nH]c3ccccc23)C(=O)NCC(c2ccccc2)c2ccccc2)(C(=O)NC2CCCCC2)CC1	10µM*	·	·	·
Cn1c2ccccc2c(=O)c2cc(C#CC3=CCCCC3)ccc21	?	15.0%	8.5%	i
O=C(c1ccc(-c2ccccc2Cl)o1)N1CCN(c2ccccc2O)CC1	i	?	22.4µM*	i
CCOC(=O)Cc1csc(NC(=O)c2ccc(Br)cc2)n1	i	-8.8%	12.6µM*	i
O=C(C1CCN(c2ncnc3c2sc2cccc(F)c23)CC1)N1CCN(Cc2ccc(F)cc2)CC1	i	·	·	·
CCc1ccccc1OCC(=O)Nc1ccc(F)c(S(=O)(=O)N2CCOCC2)c1	i	7.0%	15.8µM*	i
Cc1nn(-c2ccccc2)c2c1cc1c(=O)n(C)c(=O)nc-1n2-c1cccc(Cl)c1	i	·	14.0%	i
CC(=O)c1cccc(NC(=O)C2CCCN2S(=O)(=O)c2ccccc2C(F)(F)F)c1 (stereo not given)	i	-6.5%	13.0%	i
Cc1cccc(C(=O)O/N=C(\c2ccccc2)c2cccnc2)c1	i	9.4%	12.6µM*	i

Screens from PubChem.
